Assay outcomes deposited in PubChem by several laboratories.
An excerpt weighted towards active compounds, which were near 7.4% of everything screened.
FXIa mix inh: inhibitors of human coagulation factor XIa, pooled mixtures; P03951; purified FXIa, fluorogenic substrate; inhibition, % at 5 µM; hit rate 0.19% among 62,000; AID 680;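 also: each value is inhibition by a whole ten-compound pool holding the compound; 0% = enzyme with no mixture and 100% = wells lacking enzyme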
D1 mod: allosterically modulates the human D1 dopamine receptor | P21728 | HEK293 D1, CRE-luciferase, dopamine EC30 potentiation; actives deviate in either direction | B-score at 10 µM | hit rate 5.9% among 58,000 | AID 641;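 active = luminescence count or its row- and column-corrected plate score outside the 99.7% band of the plate's sample wells, on either side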
FXIIa mix inh: blocks human factor XIIa in pooled compound mixtures | P00748 | purified FXIIa, fluorogenic substrate | inhibition, % at 5 µM | hit rate 0.2% among 62,000 | AID 684;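 also: 0% = enzyme without compound and 100% = no enzyme blank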
M1 antagonist: antagonists of rat M1 muscarinic receptor; P08482; CHO-M1 cells, Fluo-4 calcium, ACh EC80 antagonist mode; hits give low values; B-score at 10 µM; hit rate 3.4% among 64,000;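 active = calcium fluorescence response, raw or row-and-column corrected B-score, differing from the plate sample mean either way at a set confidence level, mostly lower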
hDAT+cocaine: human DAT dopamine uptake with cocaine, either direction; Q01959; LLC-PK1 hDAT cells, [14C]-dopamine uptake with cocaine IC80; actives deviate in either direction; B-score at 10 µM; hit rate 1.3% among 110,000;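 active = Z score or B-score, a plate-position-corrected score, falls beyond the plate's 99.7% confidence bounds, in either direction; inactive = both scores lie inside the 99.7% bounds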;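 also: scored against the spread of the other compound wells on the same plate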
Target sequence (Q01959 whole entry, looked up): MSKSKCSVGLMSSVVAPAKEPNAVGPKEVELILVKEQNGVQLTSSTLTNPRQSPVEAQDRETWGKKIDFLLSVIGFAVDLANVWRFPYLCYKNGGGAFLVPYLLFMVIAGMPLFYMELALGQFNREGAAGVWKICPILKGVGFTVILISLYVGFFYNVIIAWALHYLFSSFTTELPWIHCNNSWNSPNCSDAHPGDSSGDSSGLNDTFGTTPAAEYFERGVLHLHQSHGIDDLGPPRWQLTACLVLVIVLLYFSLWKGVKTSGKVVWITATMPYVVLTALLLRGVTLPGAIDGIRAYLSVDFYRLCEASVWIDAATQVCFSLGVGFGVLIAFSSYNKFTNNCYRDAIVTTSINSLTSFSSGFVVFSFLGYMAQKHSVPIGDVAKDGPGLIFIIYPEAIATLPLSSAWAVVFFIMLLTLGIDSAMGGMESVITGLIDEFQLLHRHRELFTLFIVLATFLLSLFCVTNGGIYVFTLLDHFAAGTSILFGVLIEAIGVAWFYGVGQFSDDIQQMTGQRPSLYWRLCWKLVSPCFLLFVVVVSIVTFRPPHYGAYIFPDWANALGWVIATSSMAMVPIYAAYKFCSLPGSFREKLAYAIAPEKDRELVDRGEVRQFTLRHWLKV
M1 agonist: activates the M1 muscarinic receptor; CHO-M1 cells, Fluo-4 calcium fluorescence, agonist mode; hits give high values; B-score at 10 µM; hit rate 3% among 64,000; AID 626;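 active = fluorescence rise, raw or as B-score row- and column-corrected plate score, outside the 99.7% band of its plate's samples, either direction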
M1 antag conf: M1 muscarinic receptor (rat) antagonism, confirmed. CHO-M1 cells, Fluo-4 calcium, ACh EC80 antagonism; hits give low values. calcium response (max-min fluorescence) at 10 µM. AID 677. shares compounds with M1 antagonist. hit rate 43% among 1,700;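 active = calcium response below the same-plate mean of wells given acetylcholine alone at its 80%-effect dose, minus 3 SD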;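 also: raw fluorescence intensity difference in arbitrary instrument units and not normalized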
mGluR4 antag: mGluR4 (human) activity, M1 antagonist secondary assay. shares compounds with M1 antagonist. CHO-mGluR4 calcium flux, Fluo-4 fluorescence, glutamate EC80; hits give low values. fluorescence response (max-min) at 10 µM. hit rate 0.9% among 1,700. AID 678;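 active = fluorescence response below the plate's average for near-maximal glutamate wells, less 3 SD of those wells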;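 also: raw unnormalized fluorescence span taken in the window right after glutamate addition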
* = called active by the depositor; . = no result given. Rule as the data show it, unless noted: active = inhibition above about 20% (passing the limit was not always enough); inactive = the rest.

SMILES | FXIa mix inh | D1 mod | FXIIa mix inh | M1 antagonist | hDAT+cocaine | M1 agonist | M1 antag conf | mGluR4 antag
Oc1ccc(C2Nc3cccc4cccc(c34)N2)c(O)c1 | . | . | . | . | 0.015 | . | . | .
C=CCSc1nnnn1-c1ccc(OC)cc1 | . | . | . | . | -0.034 | . | . | .
COCCCn1c(=S)[nH]c2ccc(N3CCOCC3)cc2c1=O | -1 | 0.17 | 16 | -11* | -0.078 | -0.33 | 656 | 237
CCCCn1c(C(C)NC(=O)CCC)nc2ccccc21 (configuration not stated) | -3 | 0.6 | -2 | -4.1* | -0.62 | 0.63 | 555 | 228
Cc1c(C(=O)OCC(C)(C)CN(C)C)oc2ccccc12 | 7 | -2.2 | 5 | -5* | 0.26 | -0.25 | 182* | 233
COc1ccc2oc(C(=O)c3ccccc3)c(NC(=O)CN3CCN(C)CC3)c2c1 | 6 | 0.12 | 0 | -3.2* | 1.5 | 0.23 | 416 | 252
COc1ccc(-c2noc(CSc3nc4sc(C)c(C)c4c(=O)n3-c3ccccc3)n2)cc1OC | . | . | . | . | -0.52 | . | . | .
Clc1cc(Br)ccc1OCCn1ccnc1 | 4 | -0.33 | -7 | -3.3* | 0.038 | 0.84 | 442* | 241
COC(=O)Nc1nn(Cc2ccccc2F)cc1Br | 4 | -0.27 | 16 | . | 0.0035 | . | . | .
c1ccc2c(c1)Cn1nc(Cc3nc4c(s3)CCCC4)nc1-2 | 1 | 0.87 | 1 | 0.83 | 1.5 | 0.47 | . | .
CC1(C)CC2CC(C)(CN2c2ncnc3ccccc23)C1 (configuration not stated) | 6 | 0.74 | 3 | -2.2* | -0.017 | -0.38 | 516 | 251
CCOc1ccccc1N1Cc2cc(C)c(C)cc2C1 | 7 | 0.052 | -2 | -1.5* | 0.0025 | -0.041 | 655 | 231
CCOC(=O)c1ccccc1NC(=O)c1cccc2c1C(=O)N(C1CCN(C(=O)OCC)CC1)C2 | 12 | -1.6 | -2 | 0.022 | 0.062 | -0.085 | . | .
O=C1c2ccc3c4c(ccc(c24)C(=O)N1c1ccc2ccccc2c1)CC3 | . | . | . | . | -0.025 | . | . | .
O=C1c2ccccc2C(=O)N1CC1=CCS(=O)(=O)C1 | 3 | -0.029 | -11 | -2* | -0.024 | -0.4 | 531 | 202
CCOC(=O)C1=C(O)CCn2c1nc1ccccc12 | 4 | 0.95 | 6 | -2.3* | -0.27 | 0.086 | 640 | 233
ClC(Br)=C(n1cnc2ccccc21)n1cnc2ccccc21 | . | . | . | -1.2 | . | 0.62 | . | .
CCc1ccc(OCc2nnc(SCCN3CCOCC3)n2CC)cc1 | -2 | -0.26 | 4 | -3.2* | -0.64 | -0.081 | 313* | 240
Cc1cccc(OCC(O)CN2CCN(C3CCCCC3)CC2)c1 (configuration not stated) | 0 | -0.56 | -15 | -0.12 | 0.66 | -0.47 | . | .
CCOC(=O)N1CCC(n2c(SCC(=O)N3CCCC3)nc3ccccc3c2=O)CC1 | . | . | . | . | 0.059 | . | . | .
CN1CCc2c(c3ccccc3n2Cc2ccccc2)C1 | 11 | . | -1 | -3.9* | -1.7 | -0.61 | 231* | 251
Cc1nnc(NC(=O)c2cccc(Br)c2)s1 | . | . | . | . | 0.27 | . | . | .
Cc1cc(C)c[n+](-c2nc3ccccc3nc2C(=C=[N-])C#N)c1 | . | . | . | . | -1.5 | . | . | .
c1ccc(-n2nnnc2Oc2ccc(-c3nnco3)cc2)cc1 | 15 | 0.0054 | 9 | 0.075 | 0.034 | 0.3 | . | .
O=C(CCN1CCc2ccccc2C1)c1ccc2c(c1)OCCO2 | -4 | -1.1 | 7 | -5.7* | -0.99 | -0.17 | 487* | 254
SMILES | FXIa mix inh | D1 mod | FXIIa mix inh | M1 antagonist | hDAT+cocaine | M1 agonist | M1 antag conf | mGluR4 antag
O=C(c1ccc2c(c1)OCO2)N1CCCc2ccccc21 | . | -0.11 | . | 0.62 | 0.81 | -0.68 | . | .
Cc1cc(C)c2c(CN3CCN(Cc4ccc5c(c4)OCO5)CC3)cc(=O)oc2c1 | -1 | -0.02 | 3 | -10* | 0.037 | -0.2 | 61* | 299
CCN(CCCNC(=O)C1CCN(S(=O)(=O)c2cccc3nonc23)CC1)Cc1ccccc1 | 6 | -0.18 | 14 | -6.8* | -0.97 | -0.1 | 304* | 166
CCCCCCOC(=O)c1ccc(OC(=O)c2cccnc2)cc1 | . | . | . | . | -0.44 | . | . | .
Cc1ccc2c(CN3CCN(Cc4ccc5c(c4)OCO5)CC3)cc(=O)oc2c1C | 8 | -0.28 | 4 | -2.3* | 1.2 | 0.13 | 475* | 256
Fc1ccc(CSc2ncnc3sc4c(c23)CCCC4)cc1 | . | . | . | . | -0.062 | . | . | .
Cc1cc(C)c2c(CN3CCN(Cc4ccc5c(c4)OCO5)CC3)cc(=O)oc2c1C | 8 | -0.29 | 3 | -6.2* | -0.21 | 0.075 | 376* | 256
COc1ccccc1N1CCN(C(=O)CCCn2c(=O)[nH]c3ccsc3c2=O)CC1 | 5 | -0.46 | -20 | -4.2* | 1.1 | -1.4 | 617 | 222
CCCOc1ccc(C(=O)NC(=S)Nc2nc3ccccc3s2)cc1 | . | . | . | . | 0.21 | . | . | .
CN(C)C(=O)c1c2c(nc3ccccc13)-c1ccccc1CC2 | . | . | . | . | 1.4 | . | . | .
CCOC(=O)N1CCN(C(=O)c2ccc(CS(=O)(=O)c3ccccc3OC)o2)CC1 | 3 | -0.023 | 4 | -0.038 | 0.056 | 0.07 | . | .
Cc1cc(Cl)ccc1OCCCC(=O)NC1CCN(C)CC1 | 6 | -2 | 11 | -2.9* | 1.2 | -0.77 | 479* | 211
Cn1c(-c2ccc(F)cc2)cnc1SCC(=O)N1CCCCC1 | -4 | -4.3* | 11 | -2.2* | 1.3 | 0.0046 | 430 | 222
CC(C)Oc1ccc(C(=O)Nc2ccc(N3CCCC3)cc2)cc1 | 4 | -0.78 | 4 | -2.1* | -1.2 | -0.018 | 405* | 249
OC(CCN1CCCC1)(c1ccccc1)C1CCCCC1 (configuration not stated) | 4 | 0.26 | 6 | -16* | 0.31 | -0.4 | 17* | 268
Cc1nnc(SCCn2c(N3CCN(Cc4ccccc4)CC3)nc3c2c(=O)[nH]c(=O)n3C)s1 | 5 | 1.3 | 10 | -4.1* | -0.35 | -1.3 | 588 | 246
CCOc1ccc(S(=O)(=O)N(C)C)cc1-c1nc2c(C(C)(C)C)nn(C)c2c(=O)[nH]1 | 8 | 3.1 | 0 | 0.38 | -0.1 | -0.0043 | . | .
Cc1ccccc1NC(=O)NCCCN1CCN(C2CCCCC2)CC1 | 6 | 0.37 | 9 | 0.022 | -0.28 | -0.27 | . | .
